# Assay results taken from PubChem BioAssay AID1159580 (chemical genetic matrix, 2015).
# The campaign covered roughly 5,500 compounds. About 2,000 (36%) were called active. Another 18% or so got no clear call; they are omitted. This is one part of the list. A number with no mark means an inactive call. Rule as the data show it: active = normalized growth mostly below about 0.91 (no sharp cut-off); inconclusive = no clear call, values can overlap the other calls; inactive = mostly above about 0.92.
# Assay: chemical genetic growth profiling, strain panel (AID 1159580);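 also: tested at 20 µM; growth read once vehicle control cultures reached saturation at 30 °C; 1 = growth at the plate median or of vehicle wells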
# Settings: S. cerevisiae deletion strains, growth OD
smiles,measurement,setting,value
O=C1CC(CSc2ccc(Cl)cc2)=NN1,normalized growth,"locus YAL013W, strain DEP1, stronger effect = lower value",0.957
same,normalized growth,"locus YBR229C, strain ROT2, stronger effect = lower value",0.911 (active)
same,normalized growth,"locus YCL061C, strain MRC1, stronger effect = lower value",0.95
same,normalized growth,"locus YDL101C, strain DUN1, stronger effect = lower value",1.02
same,normalized growth,"locus YDR150W, strain NUM1, stronger effect = lower value",0.968
same,normalized growth,"locus YEL061C, strain CIN8, stronger effect = lower value",0.832 (active)
same,normalized growth,"locus YGR078C, strain PAC10, stronger effect = lower value",0.963
same,normalized growth,"locus YHR030C, strain SLT2, stronger effect = lower value",0.752
same,normalized growth,"locus YHR087W, strain rtc3, stronger effect = lower value",0.837 (active)
same,normalized growth,"locus YJL187C, strain SWE1, stronger effect = lower value",0.908 (active)
same,normalized growth,"locus YJR043C, strain POL32, stronger effect = lower value",0.982
same,normalized growth,"locus YJR075W, strain HOC1, stronger effect = lower value",0.936
same,normalized growth,"locus YLR039C, strain RIC1, stronger effect = lower value",1.02
same,normalized growth,"locus YLR058C, strain SHM2 (second series), stronger effect = lower value",0.949
same,normalized growth,"locus YLR085C, strain ARP6, stronger effect = lower value",0.659 (active)
same,normalized growth,"locus YLR262C, strain YPT6, stronger effect = lower value",0.987
same,normalized growth,"locus YML094W, strain GIM5, stronger effect = lower value",0.857 (active)
same,normalized growth,"locus YMR219W, strain ESC1, stronger effect = lower value",0.918 (active)
same,normalized growth,"locus YMR263W, strain SAP30, stronger effect = lower value",0.978
same,normalized growth,"locus YNL153C, strain GIM3, stronger effect = lower value",0.965
same,normalized growth,"locus YNL298W, strain CLA4 (second series), stronger effect = lower value",0.789 (active)
same,normalized growth,"locus YNL322C, strain KRE1, stronger effect = lower value",0.938 (active)
same,normalized growth,"locus YNR030W, strain Alg12, stronger effect = lower value",0.844 (active)
same,normalized growth,"locus YPL055C, strain LGE1, stronger effect = lower value",0.89
same,normalized growth,"locus YPL241C, strain CIN2, stronger effect = lower value",0.83 (active)
same,normalized growth,"locus YPR135W, strain CTF4, stronger effect = lower value",0.639 (active)
